Entries with a potency or affinity are not part of this list.
biological target: Protein S100-A4 (Homo sapiens) (UniProt P26447); test: S100A4-myosin IIA binding inhibitor potency, dose response, biochemical, fluorescence polarization, cherry-picked hits (AID 687001); conditions: FP, S100A4/TAMRA-myosin IIA peptide binding; series mostly up to 11 µM; activity change, negative = inhibition: at the top concentration;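 further: 0% = DMSO neutral control wells and -100% = TFP positive control wells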
Sequence (P26447 whole entry, looked up): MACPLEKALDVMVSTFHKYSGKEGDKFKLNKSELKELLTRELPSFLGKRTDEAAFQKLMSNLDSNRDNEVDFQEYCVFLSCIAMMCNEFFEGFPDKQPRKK

Activity change, negative = inhibition, inactive:
O=C(NCCS(=O)(=O)NCCc1ccccc1)c1ccccc1 0.893%
COc1ccc(C2SCCN2S(=O)(=O)c2ccc(F)cc2)cc1OC (centres undefined) -4.85%
C[C@@H]1CCCCO[C@@H](CN(C)C(=O)Cc2ccccc2)[C@H](C)CN([C@@H](C)CO)C(=O)c2cc(NC(=O)Nc3ccc4c(c3)OCO4)ccc2O1 5.09%
C[C@@H](NC(=O)C[C@@H]1CC[C@H](NC(=O)C2CCC2)[C@H](CO)O1)c1ccccc1 0.215%
C[C@H]1CN([C@@H](C)CO)C(=O)c2cc(Br)cnc2O[C@H]1CN(C)C(=O)c1ccccc1F 3.92%
C[C@@H]1CCCCO[C@@H](CN(C)C(=O)Nc2cccc3ccccc23)[C@H](C)CN([C@@H](C)CO)C(=O)c2cc(NC(=O)C3CCCCC3)ccc2O1 17.6%
O=C(Nc1ccc2c(c1)OCO2)N[C@@H]1CC[C@@H](CCNC(=O)C2CCCC2)O[C@H]1CO -2.33%
COc1ccc2c3c(n(C)c2c1)[C@H](CO)N(C(=O)c1ccccc1)CC31CCN(C(=O)c2ccccc2)CC1 7.85%
CN(C)CCCN(C(=O)c1ccc(S(=O)(=O)N2CCCCCC2)cc1)c1nc2cc3c(cc2s1)OCO3 -0.688%
CCCN1[C@H](CO)[C@H](c2ccc(C3=CCCCC3)cc2)[C@@H]1CNS(C)(=O)=O 7.85%
O=C(CSc1ccc(Cl)cc1)NC1CC1 -3.42%
COc1ccc(Cl)cc1Cn1c(C)c(C(=O)NCc2ccc(C#N)cc2)sc1=O 3.83%
O=C1SCCC1NC(=O)C(c1ccccc1)c1ccccc1 (centres undefined) 2.61%
CCC(=O)N1CCC(C)(C(=O)NCc2ccc(F)cc2)C1 (centres undefined) -3.36%

Source: PubChem BioAssay AID687001 (Broad Institute, 2013)
